Assay results reported in PubChem BioAssay.
Calls of active or inactive are those of the source.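 The calls were made as follows, unless noted: active = inhibition above 20% together with a positive visual image hit; inconclusive = visual image hit but inhibition not above 20%; inactive = no visual image hit.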

Experiments:
[1] = inhibitors of TNFa-induced NFkB p65 translocation, primary screen, imaging, HUVEC, MLSMR starter and 10KST1 sets (AID 438); conditions: HUVEC TNFa-induced p65 nuclear translocation; cell count: measured here: nuclei count (cytotoxicity indicator), at 2.08 µM; inhibition: at 2 µM, stronger effect = higher value, 0% TNFa-plus-vehicle, 100% no-TNFa wells;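 also: compound added about 3h40 before a 20 min TNFalpha stimulation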;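 as to inhibition: signal is the nuclear over cytoplasmic p65 intensity ratio per well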
[2] = inhibitors of mutant huntingtin aggregation, primary screen, imaging, exon1htt(103Q)mCFP cells, high-content imaging (AID 483;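 active = visual image review flags a hit and inhibition of aggregation exceeds 20%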;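 also: compound exposure lasted 3 days before fixation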;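 as to nuclei count: percent of the per-plate median nuclei count of sample wells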); conditions: exon1htt(103Q)mCFP cell line, aggregate imaging, at 2 µM; inhibition of aggregation: stronger effect = higher value; nuclei count: measured here: cell count, toxicity
[3] = inhibitors of E-selectin induction by TNFa, primary screen, imaging, HUVEC, immunofluorescence, MLSMR starter and 10KST1 sets (AID 487;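 active = visually confirmed hit in the image check and inhibition above 20%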;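 as to inhibition: signal is fraction of cell area covered by stained E-selectin grains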;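 as to nuclei count: 100% = median nuclei count of all wells on the same plate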); conditions: HUVEC TNFalpha-induced E-selectin immunofluorescence imaging, at 2 µM; inhibition: stronger effect = higher value; nuclei count: measured here: cell number, toxicity
[4] = molecular target: Voltage-gated potassium channel subunit beta-2 (Rattus norvegicus) (UniProt P62483); assay: KvBeta enzyme negative modulators, primary screen, biochemical, NADPH fluorescence (AID 622;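 active = fluorescence slope higher than the sample average by over 3 SD, cut at about -0.22 in these data, passing the limit was not always enough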;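 also: slope of raw intensity against log time taken from 70 to 1610 s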); conditions: recombinant KvBeta, 4-cyanobenzaldehyde reduction, at 10 µM, stronger effect = higher value
[5] = molecular target: Voltage-gated potassium channel subunit beta-2 (Rattus norvegicus) (UniProt P62483); assay: KvBeta positive modulators, primary screen, biochemical, NADPH fluorescence (AID 623;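 active = NADPH fluorescence slope more negative than the mean of all samples by about 3 SD, 99.7% confidence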;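 also: fluorescence intensity change per second fitted from 20 to 320 s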); conditions: Recombinant KvBeta, NADPH fluorescence decrease slope, 10 min; at 10 µM; stronger effect = lower value
[6] = molecular target: Alpha-2C adrenergic receptor (Homo sapiens) (UniProt P18825); assay: modulators of alpha2C/GIRK thallium flux, primary screen, cell-based, HEK293 alpha2C/GIRK1/2 (AID 624;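 active = fluorescence slope after compound addition differing from the mean of all screened samples at 99.7% confidence, in either direction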;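 also: slope of fluorescence ratio to pre-addition baseline per second over 15 to 24 s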); conditions: thallium flux BTC fluorescence, at 10 µM, actives lie on both sides
[7] = inhibitors of Sendai virus-induced IRF3 signaling, primary screen, TLR/RLR signaling modifier project, cell-based, Sendai virus stimulus, luciferase, 10K MLSCN set (AID 602276;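 active = inhibition at or above 50% at 10 µM; inactive = inhibition below 50%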;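 also: firefly luciferase from ISG56 promoter only with Renilla not read in this screen; 0% = Sendai virus plus DMSO and 100% = medium plus DMSO without virus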); conditions: HEK293 RL24 IRF3 luciferase reporter, at 10 µM, stronger effect = higher value
[8] = inhibitors of poly I:C-induced TLR3 signaling, primary screen, cell-based, poly I:C stimulus, luciferase, 10K MLSCN set (AID 602277;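 active = inhibition of the reporter signal at or above 50%; inactive = inhibition below 50%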); conditions: HEK293-TLR3 RL24 IRF3 luciferase reporter, at 10 µM, stronger effect = higher value

Chain of Alpha-2C adrenergic receptor (Homo sapiens) (P18825 whole entry, looked up): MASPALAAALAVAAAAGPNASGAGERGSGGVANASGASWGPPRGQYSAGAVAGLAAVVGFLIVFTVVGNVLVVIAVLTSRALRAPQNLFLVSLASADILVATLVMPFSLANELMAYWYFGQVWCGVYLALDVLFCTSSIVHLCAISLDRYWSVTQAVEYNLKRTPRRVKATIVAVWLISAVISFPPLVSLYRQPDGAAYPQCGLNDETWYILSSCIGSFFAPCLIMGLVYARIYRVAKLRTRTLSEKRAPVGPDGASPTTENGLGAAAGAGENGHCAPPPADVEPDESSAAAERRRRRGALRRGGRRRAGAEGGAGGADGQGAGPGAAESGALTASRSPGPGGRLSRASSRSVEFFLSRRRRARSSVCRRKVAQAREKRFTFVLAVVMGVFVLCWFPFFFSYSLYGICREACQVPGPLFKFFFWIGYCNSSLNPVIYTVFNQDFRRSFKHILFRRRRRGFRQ
Chain of Voltage-gated potassium channel subunit beta-2 (Rattus norvegicus) (P62483 whole entry, looked up): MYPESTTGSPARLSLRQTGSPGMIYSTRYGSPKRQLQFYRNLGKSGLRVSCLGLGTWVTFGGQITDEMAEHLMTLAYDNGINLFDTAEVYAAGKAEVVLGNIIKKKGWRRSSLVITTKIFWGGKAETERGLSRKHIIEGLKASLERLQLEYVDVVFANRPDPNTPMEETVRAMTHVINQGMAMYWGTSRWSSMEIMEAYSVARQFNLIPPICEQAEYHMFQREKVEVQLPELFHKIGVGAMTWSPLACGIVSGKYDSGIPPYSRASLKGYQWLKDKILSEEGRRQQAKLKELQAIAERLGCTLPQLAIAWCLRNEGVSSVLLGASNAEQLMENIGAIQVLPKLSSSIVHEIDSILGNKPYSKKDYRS

SMILES	cell count [1]	inhibition [1]	inhibition of aggregation [2]	nuclei count [2]	inhibition [3]	nuclei count [3]	fluorescence slope [4]	NADPH fluorescence slope [5]	slope [6]	inhibition [7]	inhibition [8]
CCCCCn1c(CN2CCN(C(=O)c3ccco3)CC2)nc2c1c(=O)n(C)c(=O)n2C	726	-14.6% (inactive)	-17.8% (inactive)	103%	-13.1% (inactive)	113%	-0.57 (inactive)	-5.2e-05 (inactive)	0.00727 (inactive)	1.47% (inactive)	11.3% (inactive)
CS(=O)(=O)C1=C(O)C(=O)N(c2ccccc2)C1c1ccccc1 (stereo unspecified)	415	-6% (inactive)	-10.4% (inactive)	103%	-41.9% (inactive)	132%	-0.439 (inactive)	1.7e-05 (inactive)	0.00632 (inactive)	-1.92% (inactive)	26.4% (inactive)
C=CCOc1nc(N(C)C)nc(N(C)C)n1	569	3.6% (inactive)	-3.6% (inactive)	103%	-138% (inactive)	96%	-0.595 (inactive)	-3.9e-05 (inactive)	0.00356 (inactive)	10.6% (inactive)	10.6% (inactive)
CC(C)(C)Nc1nc(NC(C)(C)C)nc(-n2ccnc2)n1	194	-0.8% (inactive)	-0.1% (inactive)	81.5%	2.8% (inactive)	91.6%	-0.443 (inactive)	1.8e-05 (inactive)	0.00537 (inactive)	14.6% (inactive)	29% (inactive)
CCOC(=O)c1ccc2[nH]c(C)c(CN3CCN(C)CC3)c(=O)c2c1	332	6.1% (inactive)	11.1% (inactive)	89.7%	20.8% (inactive)	112%	-0.471 (inactive)	-4e-05 (inactive)	0.00513 (inactive)	-4.42% (inactive)	21.9% (inactive)
CCOc1ccc(N(C(C)=O)C2C=CS(=O)(=O)C2)cc1 (stereo unspecified)	610	-0.2% (inactive)	-4.3% (inactive)	104%	-4% (inactive)	139%	-0.496 (inactive)	-1.8e-05 (inactive)	0.00613 (inactive)	3.45% (inactive)	19.5% (inactive)
CN(C)c1cccc2c(S(=O)(=O)Nc3ccccn3)cccc12	679	11.1% (inactive)	11.7% (inactive)	101%	22.1% (inactive)	86.9%	-0.318 (inactive)	-1.7e-05 (inactive)	0.00542 (inactive)	11.3% (inactive)	19.3% (inactive)
CCOC(=O)c1ccc(NC(=O)CSc2n[nH]c(-c3ccncc3)n2)cc1	590	-1.9% (inactive)	7.2% (inactive)	99.9%	-26.4% (inactive)	110%	-0.592 (inactive)	-3.8e-05 (inactive)	0.00612 (inactive)	-5.95% (inactive)	-15.4% (inactive)
CC(C)CC1NC2(C(=O)N(C)c3ccccc32)C2C(=O)N(C(C)C)C(=O)C12 (stereo unspecified)	798	-5.5% (inactive)	-49.8% (inactive)	72.1%	13.8% (inactive)	103%	-0.482 (inactive)	9.4e-06 (inactive)	0.00636 (inactive)	-1.45% (inactive)	-17% (inactive)
O=C(Cn1cc2c(n1)CCCC2)NCCc1ccccc1	792	-3.7% (inactive)	0.9% (inactive)	106%	-47.8% (inactive)	118%	-0.428 (inactive)	-2.6e-05 (inactive)	0.00628 (inactive)	5.6% (inactive)	31.9% (inactive)
O=C(C1CCN(C2CC(=O)N(c3ccc(F)cc3)C2=O)CC1)N1CCOCC1 (stereo unspecified)	326	6.1% (inactive)	19.1% (inactive)	79.5%	12.7% (inactive)	75.9%	-0.512 (inactive)	-2.5e-05 (inactive)	0.00647 (inactive)	7.33% (inactive)	13% (inactive)
O=C(CSc1nccn1-c1cccc(Cl)c1)NC1CCCC1	256	-9.5% (inactive)	-1.4% (inactive)	95.8%	39.3% (inactive)	95.5%	-0.618 (inactive)	3e-05 (inactive)	0.00565 (inactive)	14.4% (inactive)	29.2% (inactive)
Cc1ccc(-c2nnn(CC(=O)N(Cc3ccco3)C(C(=O)NC(C)(C)C)c3cccs3)n2)o1 (stereo unspecified)	643	3.5% (inactive)	4.8% (inactive)	85.8%	-43.9% (inactive)	117%	-0.595 (inactive)	-7.2e-05 (inactive)	0.00341 (inactive)	9.52% (inactive)	12.3% (inactive)
Cc1ccc(-c2nc(=S)c3c(n2Cc2ccco2)CCCC3)cc1	320	1% (inactive)	-7.2% (inactive)	77.9%	-22.3% (inactive)	85.5%	-0.485 (inactive)	-0.00017 (inactive)	0.00678 (inactive)	16% (inactive)	27.9% (inactive)
O=C(OCN1C(=O)c2ccccc2C1=O)C1CCCCC1	391	3.5% (inactive)	3.5% (inactive)	95.3%	-43.8% (inactive)	113%	-0.348 (inactive)	-5e-05 (inactive)	0.00442 (inactive)	6.81% (inactive)	12.4% (inactive)
C=CCSC1=C(C#N)C(c2ccccc2)CC(=O)N1 (stereo unspecified)	486	-1.6% (inactive)	1.6% (inactive)	101%	-112% (inactive)	104%	-0.527 (inactive)	8.1e-07 (inactive)	0.00534 (inactive)	6.68% (inactive)	8.17% (inactive)
Cc1cc(Cl)ccc1OCCCC(=O)NO	375	0.8% (inactive)	-15% (inactive)	65.5%	-31.4% (inactive)	108%	-0.31 (inactive)	-1.1e-05 (inactive)	0.00525 (inactive)	9.52% (inactive)	-4.29% (inactive)
O=C(NC1CCCc2ccccc21)c1ccc(CNc2c(N3CCOCC3)c(=O)c2=O)cc1 (stereo unspecified)	644	-3.4% (inactive)	36.3% (active)	51.3%	-52.7% (inactive)	108%	-0.55 (inactive)	-2.5e-06 (inactive)	0.00556 (inactive)	12.8% (inactive)	27% (inactive)
O=P(O)(CCc1ccccc1)CN1CCCCC1	446	-6.3% (inactive)	-8.7% (inactive)	100%	-137% (inactive)	108%	-0.419 (inactive)	5e-05 (inactive)	0.00723 (inactive)	-8.42% (inactive)	-0.191% (inactive)
CCOC(=O)C(NC(C)=O)(Nc1ccc(S(=O)(=O)Nc2nccs2)cc1)C(F)(F)F (stereo unspecified)	523	-1% (inactive)	27% (inactive)	93.8%	4.2% (inactive)	95.9%	-0.645 (inactive)	1.5e-06 (inactive)	0.00657 (inactive)	14.8% (inactive)	30.2% (inactive)
COc1cc(NC(=O)C2C3C=CC(C3)C2C(=O)O)c(OC)cc1Cl (stereo unspecified)	406	0.8% (inactive)	-31% (inactive)	98.6%	19.6% (inactive)	90%	-0.49 (inactive)	-6.5e-06 (inactive)	0.00705 (inactive)	-7.81% (inactive)	20.2% (inactive)
CC1C=CC(C)C(C(=O)O)C1C(=O)O (stereo unspecified)	543	-4.4% (inactive)	13% (inactive)	46.5%	-15.8% (inactive)	96%	-0.476 (inactive)	-5.7e-05 (inactive)	0.00278 (inactive)	7.99% (inactive)	41.3% (inactive)
O=C(CSc1nnc2ccccn12)NCCN1C(=O)CSC1=O	701	-2.8% (inactive)	-2.4% (inactive)	94.1%	-218% (inactive)	130%	-0.608 (inactive)	-5.5e-06 (inactive)	0.00611 (inactive)	7.75% (inactive)	2.81% (inactive)
CCN(CC)c1nc(N(CC)CC)[nH]c(=O)n1	477	-6.5% (inactive)	15.2% (inactive)	92.1%	-0.4% (inactive)	59.6%	-0.512 (inactive)	-3.2e-05 (inactive)	0.00579 (inactive)	3.82% (inactive)	-16% (inactive)
O=C(Nc1ccc2c(c1)OCCO2)C1CCCN(S(=O)(=O)c2cnc[nH]2)C1 (stereo unspecified)	628	4.1% (inactive)	-8% (inactive)	102%	-29.5% (inactive)	114%	-0.563 (inactive)	-4.5e-07 (inactive)	0.00662 (inactive)	-16.1% (inactive)	-6.55% (inactive)
CS(=O)(=O)N1CCN(c2ccccc2NC(=O)c2cccs2)CC1	629	0.5% (inactive)	-6.7% (inactive)	105%	-0.6% (inactive)	89.5%	-0.501 (inactive)	1.2e-05 (inactive)	0.00365 (inactive)	11.6% (inactive)	18.8% (inactive)
